Bioassay records as filed in PubChem BioAssay.
FMDV inh: High Throughput Screening for Foot and Mouth Disease Virus Antivirals; FMDV antiviral cell-based qHTS; Potency, µM (top dose mostly 57.9 µM), without a hit: at the highest dose activity change, negative = inhibition, hits mostly inhibitors; actives 1.2% (n = 410,000); AID 1159524, 2015; calls by dose curve; tested in HEK293T cells; note: read-out not given here; nearly all actives have a fitted effect of over 45% in size
RE007 growth inh: qHTS Assay for Inhibitors of the HIV-1 protein Vpr; S. pombe RE007 Vpr strain, BacTiter-Glo ATP luminescence, 24 h; actives 0.21% (n = 360,000); Potency, µM (doses to about 92.2 µM), without a hit: top-dose activity change, negative = less growth, actives largely listed as inhibitors; AID 651644, 2012; active = well fitted falling curve with a large enough effect; inconclusive = small, poorly fitted or top-dose-only effect; inactive = no such curve, though single readings can be large or run the other way; note: nearly all actives have a fitted effect of over 50% in size
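Fission yeast RE007 carrying one integrated HIV-1 vpr copy, seeded at OD 0.01 in PMG+AL medium with 23 nL pinned compound. Grown 24 h at 30 degrees; viability read by BacTiter-Glo luminescence after 5 min.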
Tb PYK inh: qHTS of Trypanosoma Brucei Inhibitors; Potency, µM (doses to about 76.8 µM), for the others: at the top dose activity, negative = inhibition, usual class: inhibitors; AID 624173, 2012; actives 0.12% (n = 410,000); TbPYK enzyme, Kinase-Glo Plus ATP luminescence, 45 min; note: nearly all actives have a fitted effect of over 50% in size
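ADP (130 uM final) triggers the TbPYK reaction after compound addition; incubation is 45 min at room temperature. Kinase-Glo Plus is then added and luminescence imaged. Normalized data are fitted to concentration-effect curves.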
Sm TGR block: qHTS Assay for the Inhibitors of Schistosoma Mansoni Peroxiredoxins; Schistosoma mansoni thioredoxin glutathione reductase (TGR), Q962Y6; purified TGR, DTNB reduction, TNB absorbance 405 nm; Potency, µM (doses to about 114 µM), for the others: at the top dose activity change, negative = inhibition, usual class: inhibitors; actives 3% (n = 360,000); note: nearly all actives have a fitted effect of over 60% in size
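TGR 20 nM + NADPH 100 uM (dispensed conc.), cpd preinc 15 min RT; start with NADPH (500 uM addition) then DTNB (15 mM addition). Kinetic TNB absorbance, 405 nm filter. Four-parameter Hill fit across titration.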
* hit, by the source's call. Most compounds without a hit are left out; they make up all but 3.7% or so of the library. Unless noted, calls come from the whole dose curve; as a rule, active = well fitted curve in the direction sought with a large enough effect; inconclusive = small, poorly fitted or top-dose-only effect, or another doubt; inactive = no such curve, though single readings can be large; an effect the other way counts as inactive or inconclusive. % is set by controls: 0 for no effect and ±100 for the full control effect; potency is the fitted concentration of half-maximal effect.

How did CCOC(=O)CNC(c1ccccc1)c1cc(Br)ccc1NC(=O)CCN1CCOCC1 (centres undefined) do in these assays?
FMDV inh: -1%; RE007 growth inh: 16%; Tb PYK inh: -22%; Sm TGR block: 6.3µM*

How did O=C(Nc1ccc(Cl)c(-c2nc3ccccc3o2)c1)c1cccc2c(Cl)cccc12 do in these assays?
FMDV inh: -17%; Tb PYK inh: 11%; Sm TGR block: 8%

What do the screens show for `CCOC(=O)[C@]12Cc3ccccc3[C@H]1N(Cc1ccccc1)C(=O)c1cc(OC)ccc12`?
FMDV inh: inconclusive; RE007 growth inh: 12%; Tb PYK inh: -2%

Results for COc1cccc(C2C(C(C)=O)=C(C)Nc3ncnn32)c1 (centres undefined) ?
FMDV inh: -3%; RE007 growth inh: -8%; Tb PYK inh: 2%; Sm TGR block: 4%

What do the screens show for `Cc1ccc2c(c1)CN(CCC(=O)NCc1cc(C)n(C)n1)CC(C)O2` (centres undefined)?
FMDV inh: -6%

Results for CCCCCCCCCCOC(=O)Cn1c(COc2cccc(C)c2)[n+](C)c2ccccc21 ?
FMDV inh: 20µM*; RE007 growth inh: -11%; Tb PYK inh: 2%; Sm TGR block: 10%

What do the screens show for `COc1ccc(Cn2nnnc2CN2CCC(c3nc4ccccc4s3)CC2)cc1`?
FMDV inh: 20µM*; RE007 growth inh: -15%; Tb PYK inh: -2%; Sm TGR block: -1%

What do the screens show for `CCOC(=O)N1CCN(C(=S)Nc2cccc(C)c2)CC1`?
FMDV inh: -14%; RE007 growth inh: 1%; Tb PYK inh: 5%; Sm TGR block: 2%

How did Cc1ccc(C(=O)NC(=S)NCc2ccccc2)cc1 do in these assays?
FMDV inh: 44%; RE007 growth inh: inconclusive; Tb PYK inh: 7%; Sm TGR block: 6.3µM*

What do the screens show for `CCN1C(Nc2ccccc2)=NC[C@@H]1Cc1ccccc1`?
FMDV inh: -6%; RE007 growth inh: -9%; Tb PYK inh: -10%; Sm TGR block: 25µM*

What do the screens show for `COc1ccc(C2=C/C(=C\c3ccc(OC(C)=O)cc3)C(=O)O2)cc1`?
FMDV inh: -4%; RE007 growth inh: -29%; Tb PYK inh: -7%; Sm TGR block: 50µM*

Results for CCc1ccc(NC(=O)C2CCCN(S(=O)(=O)c3ccc4c(c3)CC(C)N4C(C)=O)C2)cc1 (centres undefined) ?
FMDV inh: -2%; RE007 growth inh: 1%; Tb PYK inh: 1%; Sm TGR block: -2%

What do the screens show for `O=C(CCl)Nc1cccc(-c2cnc3ccccc3n2)c1`?
FMDV inh: 25µM*; RE007 growth inh: -5%; Tb PYK inh: -2%; Sm TGR block: inconclusive

Results for COc1ccc(-c2ccc3oc(-c4ccc(OC)cc4)c(C#CCO)c3c2)cc1 ?
FMDV inh: 8.9µM*; RE007 growth inh: 2%; Tb PYK inh: -8%

How did O=C(Nc1ccc(Br)cc1)c1cc(Br)c(Br)s1 do in these assays?
Tb PYK inh: 5%

Results for Cc1nn2c(N3CCN(C(=O)c4ccco4)CC3)cc(C(C)(C)C)nc2c1-c1ccccc1 ?
FMDV inh: 14µM*; RE007 growth inh: 2%; Tb PYK inh: 1%; Sm TGR block: 4%

What do the screens show for `CCOc1ccc(S(=O)(=O)N2CCCC(C(=O)N3CCN(c4ccccc4)CC3)C2)cc1` (centres undefined)?
FMDV inh: 28µM*; RE007 growth inh: -9%; Tb PYK inh: -4%; Sm TGR block: -14%

Results for CCCCC1=CC2=CC(=O)C(C)(OC(=O)c3cnc4ccccc4n3)C(=O)C2=CO1 (centres undefined) ?
Sm TGR block: 35µM*

How did CSc1nnc(CNC(=O)c2cccc3ccccc23)n1-c1ccccc1C do in these assays?
FMDV inh: 1%

What do the screens show for `Cc1csc(NC(=O)CSc2ncnc3c2cnn3-c2ccccc2Cl)n1`?
FMDV inh: 14µM*; RE007 growth inh: -12%; Tb PYK inh: 0%; Sm TGR block: -4%

How did CCC(C(=O)NCCc1cc(OC)ccc1OC)n1nc(C)c2sc3ccccc3c2c1=O (centres undefined) do in these assays?
FMDV inh: -19%; Tb PYK inh: 1%; Sm TGR block: 1%

Results for Cn1nnnc1Sc1ncnc2scc(-c3ccc(-c4ccccc4)cc3)c12 ?
FMDV inh: inconclusive; Tb PYK inh: 2%
